GPT2 inh = inhibitors of human GPT2 alanine aminotransferase. AID 1671188. Recombinant GPT2, coupled pyruvate oxidase/HRP Amplex Red fluorescence. Potency, µM (highest dose often 57.7 µM), actives largely listed as inhibitors. 100,000 tested, 0.25% active. Q8TD30; active means well fitted inhibition curve with a large enough effect; inconclusive means small, poorly fitted or top-dose-only effect; further: nearly all actives have a fitted effect of over 60% in size
Target sequence (Q8TD30 whole entry, looked up): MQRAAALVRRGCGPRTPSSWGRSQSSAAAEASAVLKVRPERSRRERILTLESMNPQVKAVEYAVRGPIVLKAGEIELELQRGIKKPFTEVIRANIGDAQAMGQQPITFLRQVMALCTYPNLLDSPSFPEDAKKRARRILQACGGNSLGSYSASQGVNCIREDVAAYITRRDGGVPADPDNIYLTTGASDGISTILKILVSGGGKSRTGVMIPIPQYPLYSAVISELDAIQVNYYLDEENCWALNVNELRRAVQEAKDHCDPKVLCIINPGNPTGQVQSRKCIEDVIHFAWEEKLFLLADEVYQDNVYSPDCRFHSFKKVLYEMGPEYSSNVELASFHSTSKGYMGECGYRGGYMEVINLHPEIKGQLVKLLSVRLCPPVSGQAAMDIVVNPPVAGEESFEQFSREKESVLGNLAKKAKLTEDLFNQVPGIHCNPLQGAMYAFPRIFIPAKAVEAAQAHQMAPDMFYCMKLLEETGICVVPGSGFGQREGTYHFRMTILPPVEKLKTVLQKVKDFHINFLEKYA
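Recombinant GPT2 (10ng/uL) with 250uM a-KG and 2mM L-alanine, 30 min at room temperature, in HEPES pH 7.5 buffer. Pyruvate detected by pyruvate oxidase/HRP/Amplex Red fluorescence after 30 min in the dark; AOA (50uM) as positive control.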
NPR1 antag = antagonists of human natriuretic peptide receptor Npr1. P16066. HEK293 hNpr1 GloSensor cGMP, ANP-stimulated luminescence. Potency, µM (titrated, usually from 46.3 µM), usual class: inhibitors. 76,000 tested, 1.6% active; calls by dose curve; further: nearly all actives have a fitted effect of over 60% in size
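Compound pre-incubated 30 min at room temperature on GloSensor-loaded HEK293 cells stably carrying hNpr1 and the pGS-40F cGMP biosensor. Stimulation uses hNppA at 0.1 nM final; luminescence is taken at baseline and 20 min post-agonist.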
Each line names hits and unclear results; the compound was inactive in the other large screens; ! = a repeat was not active. The full list was thinned out, with hits kept by preference.

O=C(Nc1cccc(-c2ccc(N3CCOCC3)nn2)c1)Nc1ccc(F)cc1F	none
O=C(NCc1cccc(Cl)c1)c1ccc(N2CC3CC(C2)[C@H]2CCCC(=O)N2C3)nc1 (stereo partly drawn)	none
COCc1nc(-c2ccc(OC3CN(C(=O)c4ccc(OC)cc4)C3)cc2)no1	NPR1 antag 1.4µM
CCC(CC)CN1CC2(CCN(C(=O)CCc3cnn(C)c3)CC2)OC1=O	GPT2 inh inconclusive
CS(=O)(=O)N(C[C@H]1O[C@H](Cc2cc(-c3ccccc3)on2)CC[C@@H]1O)S(C)(=O)=O	none
O=S(=O)(c1ccc(F)cc1)N1CCCC(Cn2c(C3CC3)nc3cccnc32)C1 (stereo not drawn)	none
Cc1ccc(C(C(=O)N2CC(n3nc(C)cc3C)C2)N(C)C)cc1 (stereo not drawn)	none
O=C(Nc1ccc([C@H]2OCC(=O)N(CC3CCCCC3)[C@@H]2CO)cc1)c1ccccn1	NPR1 antag inconclusive
Cc1ccc(CC(=O)N2CCN(C(=O)c3nnn4c3COC(c3ccc(F)cc3)C4)CC2)cc1 (stereo not drawn)	none
Cn1nc(C2CCCC2)cc1NC(=O)C1CC1	none (no result: NPR1 antag)
CCN(Cc1ccccc1)C(=O)CCC[C@@H]1[C@H]2CCCN3CCC[C@@H](CN1C(=O)c1ccccc1)[C@@H]23	none
CCNC(=O)N1CC(Oc2ccc(-c3nc(-c4ccccc4)no3)cc2)C1	NPR1 antag 0.25µM
O=C(Nc1cccc(F)c1)Nc1cccc(-c2ccc(N3CCCCC3)nn2)c1	NPR1 antag 7.9µM
Cn1cc(CNc2ccc(-c3nc(CCCc4ccccc4)no3)cn2)cn1	NPR1 antag inconclusive
COc1ccc2nc3n(c2c1)[C@@H](CNS(=O)(=O)c1ccccc1)COC3	none
COCCNC(=O)[C@@H](C)C1CC[C@@]2(C)Cc3sc(CSc4ccccc4)nc3[C@@H](C)[C@@H]2[C@H]1O (stereo partly drawn)	NPR1 antag 11µM
CC(C)n1c(C2CCN(C(=O)C3CCCO3)CC2)nn(C)c1=O (stereo not drawn)	none (no result: NPR1 antag)
COc1ccc(N2CC3CCC(C2)N3Cc2ccc(C#N)cc2)cc1	GPT2 inh 10µM (no result: NPR1 antag)
NC[C@H]1O[C@H](Cc2cc(-c3cccc(O)c3)on2)CC[C@@H]1O	NPR1 antag 2.5µM
O=C(NCCN1CCCC1)c1ccc(-c2ccc(N3CCSCC3)nc2)cc1	none
COc1ccc(C(=O)NC[C@H]2O[C@H](Cc3cc(-c4ccccc4)on3)CC[C@@H]2O)cc1	none
Cc1cccc(OCC(=O)N2CCN(C(=O)c3nnn4c3COC(c3ccc(Cl)cc3)C4)CC2)c1 (stereo not drawn)	none
O=C(Nc1ccccc1)N1CC(Oc2ccc(-c3nc(-c4ccccc4)no3)cc2)C1	none
O=C(Nc1cc(F)cc(F)c1)Nc1cccc(-c2ccc(N3CCOCC3)nn2)c1	NPR1 antag 10µM
C[C@H](C(=O)N1CCCC1)C1CC[C@@]2(C)Cc3sc(-c4ccccc4)nc3[C@@H](C)[C@@H]2[C@H]1O (stereo partly drawn)	NPR1 antag inconclusive
Nc1cccc(-c2ccc(N3CCCCC3)nn2)c1	NPR1 antag 4µM
c1c(-c2nc(C3CCOC3)no2)sc2c1CCCC2 (stereo not drawn)	NPR1 antag 8.9µM
O=C(NCc1cccnc1)[C@@H]1C[C@@H](O)CN1C1CCN(C(=O)C2CCCC2)CC1	none
Cc1ccc(-c2cn3cc(C(=O)N4CCN(C)CC4)nc3s2)cc1	none (no result: NPR1 antag)
CC(C)N1CC2CCC(C1)N2Cc1ccc(C#N)cc1	none
CCCc1nc(C)cc(N2CCC(NCCc3ccc(Cl)cc3)CC2)n1	none
COCc1nn(CC(=O)N2CCc3sccc3C2)c(=O)n1-c1ccccc1	none
COc1ccc(-n2nc(C)c([C@@H]3C=C[C@@H](NC(=O)NC4CCCCC4)C3)c2C)cc1	NPR1 antag 22µM
CCC(c1cccs1)N1C(=O)[C@H]2CN(S(=O)(=O)c3cccc(Cl)c3)C[C@H]2C1=O (stereo partly drawn)	none
CSc1ccc(NC(=O)Nc2cccc(-c3ccc(N4CCOCC4)nn3)c2)cc1	NPR1 antag 11µM
Cc1nn(-c2ccc(C(C)C)cc2)c(C)c1[C@@H]1C=C[C@@H](NC(=S)NC2CCCCC2)C1	none
O=C(c1ccc(OCCN2CCCCC2)cc1)c1c(-c2ccc(O)cc2)sc2cc(O)ccc12	GPT2 inh 8.9µM! (no result: NPR1 antag)
Cc1coc2c1C(=O)C(=O)c1c-2ccc2c(C)cccc12	GPT2 inh 2.2µM! (no result: NPR1 antag)
Cc1ccc2nc3n(c2c1)[C@@H](CNS(=O)(=O)Cc1ccccc1)COC3	NPR1 antag inconclusive
CN(Cc1ccc(-c2ccccc2)cc1)Cc1cccnc1	NPR1 antag 8.9µM
Cc1coc2c1C(=O)C(=O)c1c-2ccc2c1CCCC2(C)C	GPT2 inh 14µM (no result: NPR1 antag)
Cc1cc(=O)n(CC(=O)Nc2ccc(Br)cc2)c(N(C)Cc2ccccc2)n1	NPR1 antag inconclusive
C[C@H]1COC2=C1C(=O)C(=O)c1c2ccc2c1CCCC2(C)C	GPT2 inh 17µM (no result: NPR1 antag)
Cc1ccccc1-c1noc(-c2ccc(NC(C)c3cnn(C)c3)nc2)n1 (stereo not drawn)	NPR1 antag 7.9µM
O=C(Cc1ccc(F)cc1)N1CCCC(C(=O)N2CCCC2c2nc3ccncc3[nH]2)C1 (stereo not drawn)	none (no result: NPR1 antag)
CN(Cc1ccc(F)cc1)Cc1ccc(-c2ccccc2)cc1	none
CCNC(=O)c1c(C)oc2c1CN(Cc1ccc(Br)o1)CC2	GPT2 inh inconclusive
Cc1ccc(S(=O)(=O)N2C[C@@H](F)C[C@H]2C(=O)N2CCCCC2)c(C)c1	none
O=C(NCC1CCCCC1)C1CCN(c2ccnc3ccnn23)CC1	none (no result: NPR1 antag)
O=C(Cc1cccc(F)c1)N1CC(Oc2ccc(-c3nc(-c4ccccc4)no3)cc2)C1	NPR1 antag 7.9µM
O=C(NCc1nnc2n1C(C(=O)NCc1ccc3c(c1)OCO3)CC2)C1CC1 (stereo not drawn)	none (no result: NPR1 antag)
O=C(c1ccc(C(F)(F)F)cc1)N1CCC(c2n[nH]c(=O)n2Cc2ccc(F)cc2)CC1	none
CC(=O)NC1(C)CN(Cc2ccc(-c3ccc(Oc4ccccc4)cc3)s2)C1	NPR1 antag 16µM
N#Cc1ccc(N2CCN(C(=O)CCc3ccncc3)CC2=O)cc1	none
CCN1CCN(c2ccc(-c3cccc(N)c3)nn2)CC1	NPR1 antag inconclusive
CCC(=O)N1CCN(c2nc3c(s2)CC(C(=O)Nc2cccc(C)c2C)CC3)CC1 (stereo not drawn)	none
COc1ccc(NC(=O)NC[C@H]2O[C@H](Cc3cc(-c4cccc(O)c4)on3)CC[C@@H]2O)cc1	NPR1 antag 11µM
O=C(Cc1cccc(F)c1)N1CC(Oc2cccc(-c3nc(-c4ccccc4)no3)c2)C1	none (no result: NPR1 antag)
Cc1ccc(NC(=O)Nc2cccc(-c3ccc(N4CCOCC4)nn3)c2)cc1	NPR1 antag inconclusive
Cc1ncccc1OCC1CN(Cc2cccc(C(F)(F)F)c2)C(=O)c2c(ccnc2-c2ccc(OCC(=O)O)cc2)O1 (stereo not drawn)	none
CC(C)(O)C1CCCN(C(=O)c2cc(COc3cccc(F)c3)[nH]n2)C1 (stereo not drawn)	none
CCNC(=O)N[C@@H]1C=C[C@@H](c2c(C)nn(-c3ccc(OC)cc3)c2C)C1	NPR1 antag 10µM
CSc1cccc(NC(=O)Nc2cccc(-c3ccc(N4CCCC4)nn3)c2)c1	none
O=C(Nc1cccc(F)c1)N1CC(Oc2ccc(-c3nc(-c4ccccc4)no3)cc2)C1	NPR1 antag 7.1µM
COc1ccc(-c2cc(C[C@@H]3CC[C@H](O)[C@@H](CN(Cc4cccc(OC)c4)Cc4cccc(OC)c4)O3)no2)cc1	GPT2 inh inconclusive, NPR1 antag 11µM
Cc1ccc(CN2CC(Oc3ccccc3C(=O)N3CCOCC3)C2)s1	none (no result: NPR1 antag)
O=C(C1CCN(C(=O)C2CCCC2)C1)N1CCC(c2nc3ncccc3[nH]2)CC1 (stereo not drawn)	none (no result: NPR1 antag)

High-throughput results as filed in PubChem.
